We go through 14 molecules from PubChem BioAssay.

Molecules are shown by their SMILES. Activity calls are given as the source filed them.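 The calls were made as follows, unless noted: active = inhibition at or above 50% at 10 µM; inactive = inhibition below 50%.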

Assay [1] in a line: inhibitors of TNFa-induced NFkB p65 translocation, primary screen, imaging, HUVEC, MLSMR starter and 10KST1 sets (AID 438;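 active = inhibition above 20% together with a positive visual image hit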;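 also: compound added about 3h40 before a 20 min TNFalpha stimulation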;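 as to inhibition: signal is the nuclear over cytoplasmic p65 intensity ratio per well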). The following applies: HUVEC TNFa-induced p65 nuclear translocation; cell count: measured here: nuclei count (cytotoxicity indicator), at 2.08 µM; inhibition: at 2 µM, stronger effect = higher value, 0% TNFa-plus-vehicle, 100% no-TNFa wells.
A short description of assay [2]: inhibitors of mutant huntingtin aggregation, primary screen, imaging, exon1htt(103Q)mCFP cells, high-content imaging (AID 483;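 active = visual image review flags a hit and inhibition of aggregation exceeds 20%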;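 also: compound exposure lasted 3 days before fixation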;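 as to nuclei count: percent of the per-plate median nuclei count of sample wells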). The conditions noted are these: exon1htt(103Q)mCFP cell line, aggregate imaging, at 2 µM; inhibition of aggregation: stronger effect = higher value; nuclei count: measured here: cell count, toxicity.
Assay [3] in a line: inhibitors of E-selectin induction by TNFa, primary screen, imaging, HUVEC, immunofluorescence, MLSMR starter and 10KST1 sets (AID 487;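 active = visually confirmed hit in the image check and inhibition above 20%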;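 as to inhibition: signal is fraction of cell area covered by stained E-selectin grains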;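 as to nuclei count: 100% = median nuclei count of all wells on the same plate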). The following applies: HUVEC TNFalpha-induced E-selectin immunofluorescence imaging, at 2 µM; inhibition: stronger effect = higher value; nuclei count: measured here: cell number, toxicity.
Assay [4] concerns the target Voltage-gated potassium channel subunit beta-2 (Rattus norvegicus) (UniProt P62483). The experiment in a line: KvBeta enzyme negative modulators, primary screen, biochemical, NADPH fluorescence (AID 622;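 active = fluorescence slope higher than the sample average by over 3 SD, cut at about -0.22 in these data, passing the limit was not always enough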;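 also: slope of raw intensity against log time taken from 70 to 1610 s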). The following applies: recombinant KvBeta, 4-cyanobenzaldehyde reduction, at 10 µM, stronger effect = higher value.
Assay [5] has the same target. The experiment in a line: KvBeta positive modulators, primary screen, biochemical, NADPH fluorescence (AID 623;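 active = NADPH fluorescence slope more negative than the mean of all samples by about 3 SD, 99.7% confidence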;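 also: fluorescence intensity change per second fitted from 20 to 320 s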). The conditions noted are these: Recombinant KvBeta, NADPH fluorescence decrease slope, 10 min; at 10 µM; stronger effect = lower value.
Assay [6] concerns the target Alpha-2C adrenergic receptor (Homo sapiens) (UniProt P18825). The assay can be described thus: modulators of alpha2C/GIRK thallium flux, primary screen, cell-based, HEK293 alpha2C/GIRK1/2 (AID 624;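 active = fluorescence slope after compound addition differing from the mean of all screened samples at 99.7% confidence, in either direction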;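 also: slope of fluorescence ratio to pre-addition baseline per second over 15 to 24 s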). The following applies: thallium flux BTC fluorescence, at 10 µM, actives lie on both sides.
Assay [7] can be described thus: inhibitors of Sendai virus-induced IRF3 signaling, primary screen, TLR/RLR signaling modifier project, cell-based, Sendai virus stimulus, luciferase, 10K MLSCN set (AID 602276).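 Also: firefly luciferase from ISG56 promoter only with Renilla not read in this screen; 0% = Sendai virus plus DMSO and 100% = medium plus DMSO without virus.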 The following applies: HEK293 RL24 IRF3 luciferase reporter, at 10 µM, stronger effect = higher value.
The nature of assay [8]: inhibitors of poly I:C-induced TLR3 signaling, primary screen, cell-based, poly I:C stimulus, luciferase, 10K MLSCN set (AID 602277;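 active = inhibition of the reporter signal at or above 50%; inactive = inhibition below 50%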). The following applies: HEK293-TLR3 RL24 IRF3 luciferase reporter, at 10 µM, stronger effect = higher value.

Alpha-2C adrenergic receptor (Homo sapiens), sequence (P18825 whole entry, looked up): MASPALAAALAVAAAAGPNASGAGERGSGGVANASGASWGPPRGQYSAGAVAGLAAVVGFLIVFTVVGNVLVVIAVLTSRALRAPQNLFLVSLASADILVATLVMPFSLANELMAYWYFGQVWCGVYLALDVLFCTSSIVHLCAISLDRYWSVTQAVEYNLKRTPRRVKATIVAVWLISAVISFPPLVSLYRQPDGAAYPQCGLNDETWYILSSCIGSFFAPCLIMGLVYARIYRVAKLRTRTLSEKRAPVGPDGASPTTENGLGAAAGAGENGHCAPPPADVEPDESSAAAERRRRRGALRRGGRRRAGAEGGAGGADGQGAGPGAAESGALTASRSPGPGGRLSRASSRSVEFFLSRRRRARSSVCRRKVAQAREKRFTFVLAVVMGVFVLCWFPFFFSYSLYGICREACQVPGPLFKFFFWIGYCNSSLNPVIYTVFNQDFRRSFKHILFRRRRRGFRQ
Voltage-gated potassium channel subunit beta-2 (Rattus norvegicus), sequence (P62483 whole entry, looked up): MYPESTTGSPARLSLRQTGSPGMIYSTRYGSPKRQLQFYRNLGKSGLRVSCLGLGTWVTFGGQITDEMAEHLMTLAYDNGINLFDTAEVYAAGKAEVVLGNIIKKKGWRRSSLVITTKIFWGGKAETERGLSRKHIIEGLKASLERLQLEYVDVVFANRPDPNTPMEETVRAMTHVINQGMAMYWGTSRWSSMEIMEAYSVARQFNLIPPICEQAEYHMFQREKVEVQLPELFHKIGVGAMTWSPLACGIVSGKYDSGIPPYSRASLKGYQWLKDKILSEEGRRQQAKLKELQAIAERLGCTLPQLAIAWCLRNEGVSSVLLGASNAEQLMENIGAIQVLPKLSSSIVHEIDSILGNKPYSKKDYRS

As to `COc1ccc(C(=O)N2CCN(C3CCCCC3)CC2)c(OC)c1`, the cell count in assay [1] was 324. For the same molecule, the inhibition was -0.9% (inactive) in assay [1], -48.1% (inactive) in assay [3], 1% (inactive) in assay [7] and 12.4% (inactive) in assay [8]. The inhibition of aggregation in assay [2] was -21.3% (inactive). Moreover, the nuclei count in assay [2] worked out at 83.3%; in assay [3], 138%. In addition, in assay [4], the fluorescence slope is -0.609 (inactive). Further, in assay [5], the NADPH fluorescence slope was -1.5e-05 (inactive). The slope in assay [6] was 0.00408 (inactive).

Consider `COc1ccc(C)cc1S(=O)(=O)N(C)CC(=O)Nc1ccc2c(c1)OCO2`, for which, in assay [1], the cell count is 505. Also, the inhibition was -15.7% (inactive) in assay [1], 26.3% (inactive) in assay [3], 12.3% (inactive) in assay [7] and 12.3% (inactive) in assay [8]. In addition, the inhibition of aggregation in assay [2] is 8.7% (inactive). For the same molecule, the nuclei count was 94.7% in assay [2] and 84.9% in assay [3]. The fluorescence slope in assay [4] is -0.616 (inactive). In addition, the NADPH fluorescence slope in assay [5] is -5e-05 (inactive). Besides, in assay [6], the slope is 0.00341 (inactive).

As to `OC(CN1CCOCC1)Cn1c(-c2cccc(Cl)c2)nc2ccccc21` (centres undefined), the cell count in assay [1] stood at 500. Further, the inhibition was -2.9% (inactive) in assay [1], -39.6% (inactive) in assay [3], 10.2% (inactive) in assay [7] and 32.2% (inactive) in assay [8]. Further, the inhibition of aggregation in assay [2] was -7.7% (inactive). Besides, the nuclei count turned out to be 108% in assay [2] and 112% in assay [3]. Besides, in assay [4], the fluorescence slope was -0.598 (inactive). The NADPH fluorescence slope in assay [5] is 1.9e-05 (inactive). In addition, the slope in assay [6] was 0.00704 (inactive).

For `CC(C)OC(=O)CSc1nnc(-c2cccnc2)n1Cc1ccccc1`, the cell count in assay [1] worked out at 706. The inhibition in assay [1] was -16.4% (inactive); in assay [3] it was 5.1% (inactive); in assay [7], 8.88% (inactive); in assay [8], 10.9% (inactive). Moreover, in assay [2], the inhibition of aggregation was 8.1% (inactive). Besides, the nuclei count came to 88.7% in assay [2] and 98.8% in assay [3]. Besides, the fluorescence slope in assay [4] was -0.356 (inactive). Moreover, in assay [5], the NADPH fluorescence slope is -4.8e-05 (inactive). For the same molecule, the slope in assay [6] was 0.00509 (inactive).

On to `CCn1cc(C(=O)NCC2CCCO2)c(=O)c2cc(S(=O)(=O)N(C)C)ccc21` (centres undefined), for which, in assay [1], the cell count stood at 767. Besides, the inhibition in assay [1] was -2.4% (inactive); in assay [3] it was -50.6% (inactive); in assay [7], -12.7% (inactive); in assay [8], 1.32% (inactive). Further, the inhibition of aggregation in assay [2] was -9.8% (inactive). The nuclei count in assay [2] was determined as 105%; in assay [3], 117%. In addition, the fluorescence slope in assay [4] was -0.465 (inactive). For the same molecule, in assay [5], the NADPH fluorescence slope is -8.2e-05 (inactive). The slope in assay [6] was 0.00671 (inactive).

As to `Nn1c(SCC(=O)Nc2ccc(S(=O)(=O)N3CCCC3)cc2)nnc1C(F)(F)F`, the cell count in assay [1] amounted to 704. Besides, the inhibition in assay [1] was -3.3% (inactive); in assay [3], -33.2% (inactive); in assay [7] it was 9.87% (inactive); in assay [8] it was 12.8% (inactive). Besides, in assay [2], the inhibition of aggregation was -7% (inactive). For the same molecule, the nuclei count was 104% in assay [2] and 128% in assay [3]. For the same molecule, in assay [4], the fluorescence slope was -0.504 (inactive). Further, in assay [5], the NADPH fluorescence slope is -6.5e-05 (inactive). Also, the slope in assay [6] was 0.00607 (inactive).

Take `CCOc1ccc2[nH]c(O)c(NC(C)=O)c2c1`: in assay [1], the cell count was 645. For the same molecule, the inhibition in assay [1] was -20.5% (inactive); in assay [3] it was 43.8% (inactive); in assay [7], 10.2% (inactive); in assay [8], 16.9% (inactive). In assay [2], the inhibition of aggregation is 5.7% (inactive). The nuclei count in assay [2] came out at 104%; in assay [3] it was 101%. Also, the fluorescence slope in assay [4] is -0.361 (inactive). The NADPH fluorescence slope in assay [5] was -5.8e-05 (inactive). The slope in assay [6] is 0.00431 (inactive).

Regarding `CCCOC(=O)/C(C(N)=NCc1ccccc1)=C(\O)OCCC`, in assay [1], the cell count is 488. Besides, the inhibition in assay [1] was 4.4% (inactive); in assay [3] it was -8.5% (inactive); in assay [7], -11.7% (inactive); in assay [8], -11.9% (inactive). For the same molecule, the inhibition of aggregation in assay [2] was -27.7% (inactive). In addition, the nuclei count turned out to be 110% in assay [2] and 127% in assay [3]. In addition, in assay [4], the fluorescence slope was -0.406 (inactive). Besides, the NADPH fluorescence slope in assay [5] was 0.00015 (inactive). The slope in assay [6] is 0.00562 (inactive).

On to `CCN(CC)C(=O)Oc1ccc(NC(C)=O)cc1`, for which the cell count in assay [1] was 383. Further, the inhibition in assay [1] is 2.1% (inactive); in assay [3] it was -27.3% (inactive); in assay [7], -1% (inactive); in assay [8], 23% (inactive). In assay [2], the inhibition of aggregation is 1.1% (inactive). The figures for the nuclei count in assay [2] and in assay [3] were 99.8% and 102%, respectively. For the same molecule, the fluorescence slope in assay [4] was -0.431 (inactive). The NADPH fluorescence slope in assay [5] is -6.8e-05 (inactive). In assay [6], the slope was 0.00611 (inactive).

For the molecule `O=S(=O)(c1ccc(F)cc1)N1CCC(N2CCCC2)CC1`, the cell count in assay [1] is 621. Also, the inhibition in assay [1] is 12.4% (inactive); in assay [3], 12.6% (inactive); in assay [7], 6.84% (inactive); in assay [8] it was 45.9% (inactive). In addition, the inhibition of aggregation in assay [2] is 5.9% (inactive). The nuclei count in assay [2] and in assay [3] was 107% throughout. The fluorescence slope in assay [4] was -0.537 (inactive). Besides, the NADPH fluorescence slope in assay [5] is -4.2e-05 (inactive). For the same molecule, the slope in assay [6] was 0.00636 (inactive).

As for `COCCNC(=O)CCCCCN1C(=O)CCC1=O`, the cell count in assay [1] was 221. For the same molecule, the inhibition is -7.7% (inactive) in assay [1], 25.1% (inactive) in assay [3], 11.6% (inactive) in assay [7] and 24.9% (inactive) in assay [8]. Also, in assay [2], the inhibition of aggregation is -8.5% (inactive). Further, the results for the nuclei count in assay [2] and in assay [3] were 85.3% and 71.9%, respectively. Besides, the fluorescence slope in assay [4] is -0.595 (inactive). In addition, the NADPH fluorescence slope in assay [5] is -5.1e-05 (inactive). In addition, in assay [6], the slope was 0.00625 (inactive).

For `Cc1ccc(S(=O)(=O)CCC(=O)Nc2ccc3c(c2)OCO3)cc1`, the cell count in assay [1] is 666. Further, the inhibition is -12.2% (inactive) in assay [1], -26.9% (inactive) in assay [3], -0.686% (inactive) in assay [7] and 12.3% (inactive) in assay [8]. The inhibition of aggregation in assay [2] was -1.1% (inactive). Further, the values for the nuclei count in assay [2] and in assay [3] were 131% and 115%, respectively. The fluorescence slope in assay [4] was -0.587 (inactive). Besides, the NADPH fluorescence slope in assay [5] was -6.2e-05 (inactive). Moreover, the slope in assay [6] was 0.00603 (inactive).

For `COC(=O)c1ccnc(/C=N/O)c1`, in assay [1], the cell count came out at 715. The inhibition in assay [1] is -2% (inactive); in assay [3], 11.2% (inactive); in assay [7], 15.5% (inactive); in assay [8], 19.8% (inactive). Also, in assay [2], the inhibition of aggregation is -19.8% (inactive). In addition, the nuclei count was 112% in assay [2] and 108% in assay [3]. Also, the fluorescence slope in assay [4] was -0.578 (inactive). In addition, the NADPH fluorescence slope in assay [5] is -2e-05 (inactive). Moreover, the slope in assay [6] is 0.00558 (inactive).

In the case of `CC(C)(C)n1nnnc1CN(Cc1ccco1)Cc1cc2cc3c(cc2[nH]c1=O)OCO3`, in assay [1], the cell count worked out at 667. Also, the inhibition in assay [1] is 13.3% (inactive); in assay [3] it was -53.9% (inactive); in assay [7], 15.5% (inactive); in assay [8], 16% (inactive). Further, the inhibition of aggregation in assay [2] is -11.2% (inactive). Besides, the results for the nuclei count in assay [2] and in assay [3] were 108% and 130%, respectively. Also, the fluorescence slope in assay [4] is -0.401 (inactive). Also, the NADPH fluorescence slope in assay [5] was -5.7e-05 (inactive). Moreover, in assay [6], the slope was 0.00513 (inactive).
